Assay [1] is described as follows: Quantitative High-Throughput drug screen in 47 multiple myeloma cell lines against the NCATS MIPE library collection: OCIMY7_PLB cell viability assay (AID 1918987). Further: nearly all actives have a fitted effect of over 65% in size. Further: potency means the concentration at half of the fitted maximal effect. In a few lines:
(§1)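 Myeloma cells (500/well) treated with MIPE 4.0 compounds for 48 h at 37 °C, 5% CO2. Viability read as ATP via CellTiter-Glo luminescence after 5 min at RT; DMSO-only wells = 100%, media-only = 0% viability.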

Assay [2] in a line: Quantitative High-Throughput drug screen in 47 multiple myeloma cell lines against the NCATS MIPE library collection: OCIMY5_PLB cell viability assay (AID 1918988). Further: nearly all actives have a fitted effect of over 65% in size. Further: potency means the concentration at half of the fitted maximal effect. The method, boiled down: as §1
Assay [3] can be described thus: Quantitative High-Throughput drug screen in 47 multiple myeloma cell lines against the NCATS MIPE library collection: SKMM1_PLB cell viability assay (AID 1919863). Further: nearly all actives have a fitted effect of over 35% in size. Further: potency means the concentration at half of the fitted maximal effect. As to conditions: SKMM1 myeloma viability, CellTiter-Glo ATP, 48 h; viability: hits give low values. In a few lines:
as §1
(ATP-based viability assays read luminescence as a measure of living cells.)

Assay [4] is described as follows: Quantitative High-Throughput drug screen in 47 multiple myeloma cell lines against the NCATS MIPE library collection: U266_ATCC cell viability assay (AID 1919864). Further: nearly all actives have a fitted effect of over 35% in size. Further: potency means the concentration at half of the fitted maximal effect. The method, boiled down: as §1
The nature of assay [5]: Quantitative High-Throughput drug screen in 47 multiple myeloma cell lines against the NCATS MIPE library collection: XG1_PLB cell viability assay (AID 1919866). Further: nearly all actives have a fitted effect of over 35% in size. Further: potency means the concentration at half of the fitted maximal effect. The method, boiled down: as §1
The nature of assay [6]: Quantitative High-Throughput drug screen in 47 multiple myeloma cell lines against the NCATS MIPE library collection: UTMC2_PLB cell viability assay (AID 1919868). Further: nearly all actives have a fitted effect of over 55% in size. Further: potency means the concentration at half of the fitted maximal effect. As to conditions: CellTiter-Glo ATP luminescence, 48 h; viability (% of DMSO control): at 45.8 µM (top of the series) unless noted. In a few lines:
as §1

The nature of assay [7]: Quantitative High-Throughput drug screen in 47 multiple myeloma cell lines against the NCATS MIPE library collection: OPM1_PLB cell viability assay (AID 1918989). Further: nearly all actives have a fitted effect of over 40% in size. Further: potency means the concentration at half of the fitted maximal effect. In a few lines: as §1
Assay [8] can be described thus: Quantitative High-Throughput drug screen in 47 multiple myeloma cell lines against the NCATS MIPE library collection: XG6_PLB cell viability assay (AID 1919865). Further: nearly all actives have a fitted effect of over 40% in size. Further: potency means the concentration at half of the fitted maximal effect. In a few lines: as §1
Assay [9] in a line: Quantitative High-Throughput drug screen in 47 multiple myeloma cell lines against the NCATS MIPE library collection: VP6_DJ cell viability assay (AID 1919867). Further: nearly all actives have a fitted effect of over 40% in size. Further: potency means the concentration at half of the fitted maximal effect. In a few lines:
as §1

The nature of assay [10]: Quantitative High-Throughput drug screen in 47 multiple myeloma cell lines against the NCATS MIPE library collection: KMS34_JCRB cell viability assay (AID 1918985). Further: nearly all actives have a fitted effect of over 40% in size. The method, boiled down:
as §1

Records with an inconclusive call do not appear. Values without a mark were called inactive. Activity calls are given as the source filed them. The call rests on the fitted dose curve; in most records, active means well fitted cell-killing curve with a large enough effect; inconclusive means small, poorly fitted or top-dose-only effect, or effect the other way; inactive means no such curve, though single readings can be large or run the other way.

As a reminder, the viability is a read-out of living cells in per cent, often relative to untreated cells. For the compound `Cn1c(CNc2ccc(C(=N)N)cc2)nc2cc(C(=O)N(CCC(=O)O)c3ccccn3)ccc21`, the Potency entry in [1], in assay [2] and in assay [4] was “inactive” in each case. Further, the viability in assay [3] is 127%.
Consider `CN[C@H]1CCc2cc(OC)c(OC)c(OC)c2-c2ccc(OC)c(=O)cc21`, for which the Potency is 0.001 µM (active) in assay [1]; 0.0013 µM (active) in assay [2]; 0.0037 µM (active) in assay [3]; 0.0066 µM (active) in assay [4]; 0.0093 µM (active) in [6]. The Potency entry in assay [5] is “inactive”.
In the case of `c1ccc2c(CCNc3ccc(Nc4ccncc4)cc3)c[nH]c2c1`, the Potency was 8.33 µM (active) in assay [1]; 20.9 µM (active) in [2]; 18.7 µM (active) in assay [7]; 29.6 µM (active) in assay [3]; 20.9 µM (active) in assay [4]; 23.5 µM (active) in assay [8]. Besides, the Potency in assay [5] is 20.9 µM (active); in assay [9], 23.5 µM (active).
On to `C[C@]1(CO)CN(c2cc(C(=O)Nc3ccc4c(c3)-c3c(c(C(N)=O)nn3-c3ccc(F)cc3)CC4)c(Cl)cn2)C[C@@]1(C)CO`, for which the Potency in assay [1] was 1.87 µM (active); in [2], 8.33 µM (active); in assay [7], 3.72 µM (active); in [4] it was 18.7 µM (active); in [8], 4.18 µM (active); in [5] it was 14.8 µM (active). The Potency in [9] is 16.6 µM (active); in assay [6], 11.8 µM (active).
In the case of `Nc1nc(NCCNc2ncc(-n3ccnc3)c(-c3ccc(Cl)cc3Cl)n2)ccc1[N+](=O)[O-]`, the Potency in assay [1] is 5.26 µM (active); in assay [2], 18.7 µM (active); in assay [7], 5.26 µM (active); in assay [8], 2.35 µM (active); in assay [5] it was 6.62 µM (active); in [9], 7.43 µM (active). Also, the Potency result in assay [4] is “inactive”.
`COc1cc2ncn(-c3cc(OCc4ccccc4C(F)(F)F)c(C(N)=O)s3)c2cc1OC`: the Potency in assay [1] is 0.332 µM (active); in assay [2] it was 1.32 µM (active); in assay [7] it was 0.743 µM (active); in assay [4] it was 18.7 µM (active); in assay [8], 1.66 µM (active); in assay [9], 18.7 µM (active).
In the case of `O=C(O)CO.[NH2-].[NH2-].[Pt+2]`, the Potency entry in assay [10], in assay [7], in assay [8], in [5] and in assay [9] was “inactive” throughout.
For the compound `Cc1c(Cn2c(C)nc3c(C(=O)O)cc(N4CCOCC4)cc32)cccc1C(F)(F)F`, the Potency in assay [1] is 0.264 µM (active); in assay [2], 8.33 µM (active); in assay [7] it was 18.7 µM (active); in [9] it was 4.18 µM (active). The Potency result in assay [4] was “inactive”.
Regarding `Nc1nc(-c2nn(Cc3ccccc3F)c3ncccc23)nc(N)c1N1CCOCC1`, in [10], the Potency entry was “inactive”. Further, the viability in assay [3] was 84.5%. Further, in assay [9], the Potency was 3.72 µM (active).
In the case of `CC(=O)Nc1nc(C)c(-c2ccc(Cl)c(S(=O)(=O)NCCO)c2)s1`, the Potency in [1] was 0.105 µM (active); in assay [2], 9.35 µM (active); in assay [7], 2.96 µM (active); in assay [4], 6.62 µM (active); in assay [8] it was 2.09 µM (active); in [9], 2.64 µM (active).
Take `O=C(O)CCCc1c[nH]c2ccccc12`: the Potency result in assay [10], in [4] and in [5] was “inactive” each time. Also, the viability in [3] is 113%. The Potency in [9] was 26.4 µM (active).
Consider `Cc1nc2cnc3ccc(C#Cc4cccnc4)cc3c2n1-c1ccc(C(C)(C)C#N)cc1`, for which the Potency in assay [1] was 0.105 µM (active); in assay [2], 6.62 µM (active); in assay [7], 0.0526 µM (active); in assay [3], 3.72 µM (active); in [8] it was 0.0105 µM (active); in assay [5], 0.0105 µM (active). Besides, the Potency in assay [9] was 0.0743 µM (active).
As for `CC(C)(C)c1cc(C(C)(C)C)c(NC(=O)c2c[nH]c3ccccc3c2=O)cc1O`, the Potency result in assay [10], in [4] and in assay [8] was “inactive” throughout. The viability in [3] is 97.5%.
Turning to `CCCCCN(CCC12CC3CC(CC(C3)C1)C2)C(=O)NCCCc1ccncc1`, the Potency in assay [1] is 16.6 µM (active); in assay [2], 14.8 µM (active); in assay [3], 23.5 µM (active); in [4], 14.8 µM (active); in [6], 18.7 µM (active).
With `Cc1nc2ccc(CN(C)c3ccc(C(=O)N[C@@H](CCC(=O)O)C(=O)O)s3)cc2c(=O)[nH]1`, the Potency entry in assay [1], in assay [8] and in assay [9] was “inactive” in each case. For the same compound, the Potency in assay [2] was 5.26 µM (active); in assay [7], 0.469 µM (active); in assay [4], 11.8 µM (active); in assay [5] it was 0.235 µM (active).
`Cc1cn2cc(C(=O)N(C)CCO)cc(N[C@@H]3CCOc4cccc(C)c43)c2n1`: the Potency result in assay [10], in [7], in assay [5] and in [6] was “inactive” in each case.
With `CCc1cc2c(cc1N1CCC(N3CCOCC3)CC1)C(C)(C)c1[nH]c3cc(C#N)ccc3c1C2=O`, in [1], the Potency was 1.48 µM (active).
`O=c1[nH]c(=O)n(C2CCCO2)cc1F` (stereo not drawn): the Potency result in assay [10], in [7], in assay [9] and in [6] was “inactive” each time.
Turning to `Cn1cc(-c2ccncc2)c(-c2ccc(OCc3ccc4ccccc4n3)cc2)n1`, the Potency is 10.5 µM (active) in assay [1]; 16.6 µM (active) in assay [2]; 10.5 µM (active) in assay [7]; 18.7 µM (active) in assay [4]; 5.26 µM (active) in assay [9].
For the compound `COc1ccc2c(OCc3nnc4ccc(-c5ccccc5)nn34)ccnc2c1`, the Potency result in assay [10], in [4] and in assay [5] was “inactive” in each case. Besides, the Potency in assay [8] is 0.469 µM (active).
For `Nc1ccn([C@@H]2O[C@H](CO)[C@H](O)C2(F)F)c(=O)n1`, the Potency in assay [1] was 0.001 µM (active); in assay [2], 5.9 µM (active); in [3] it was 0.0264 µM (active); in [4] it was 14.8 µM (active); in [5], 0.0209 µM (active); in assay [9], 0.526 µM (active). Moreover, the Potency in assay [6] is 0.0148 µM (active).
Regarding `COc1cc2c(Oc3ccc4[nH]c(C)cc4c3F)ncnc2cc1OCCCN1CCCC1`, the Potency is 6.62 µM (active) in assay [1]; 23.5 µM (active) in assay [2]; 5.9 µM (active) in [7]; 20.9 µM (active) in assay [3]; 26.4 µM (active) in [4]; 2.35 µM (active) in assay [8]. Moreover, the Potency in assay [5] is 3.32 µM (active); in [9], 4.69 µM (active).
Turning to `O=C1CCC[C@@H]2[C@H]3CCC[N+]4([O-])CCC[C@@H](CN12)[C@@H]34` (stereo partly drawn), the Potency result in [10], in assay [7] and in assay [5] was “inactive” each time. Also, the Potency in assay [9] is 6.62 µM (active).
On to `CN1CCN(c2cc(C(=O)Nc3ccc4c(c3)-c3c(c(C(N)=O)nn3-c3ccc(F)cc3)CC4)c(Cl)cn2)CC1`, for which the Potency in assay [1] is 0.187 µM (active); in assay [2] it was 2.96 µM (active); in [7], 9.35 µM (active); in assay [3], 26.4 µM (active); in assay [4], 2.96 µM (active); in assay [5], 3.32 µM (active). Also, the results for the Potency in [9] and in [6] were 2.96 µM (active) and 2.09 µM (active), respectively.
`O=C(O)C1(Cc2cccc(Nc3nccs3)n2)CCC(Oc2cccc(Cl)c2F)CC1` (stereo not drawn): the Potency in [1] was 0.296 µM (active); in assay [2] it was 0.662 µM (active); in [7], 0.332 µM (active); in assay [8], 0.209 µM (active); in [5], 0.0526 µM (active); in assay [9], 0.148 µM (active). Also, the Potency in [6] is 0.0372 µM (active). Also, the Potency result in assay [4] was “inactive”.
Take `NCC(=O)Nc1ccc(-n2nc(C(F)(F)F)cc2-c2ccc3c(ccc4ccccc43)c2)cc1`: the Potency was 16.6 µM (active) in assay [1]; 29.6 µM (active) in assay [2]; 37.2 µM (active) in assay [3]; 20.9 µM (active) in assay [4]; 18.7 µM (active) in assay [8]; 16.6 µM (active) in assay [5]. In [9], the Potency was 18.7 µM (active).
Turning to `Cc1cc(Nc2ncnc3ccc(-c4ccc(CNCCS(C)(=O)=O)o4)cc23)ccc1Oc1ccn2ncnc2c1`, the Potency in [1] is 9.35 µM (active); in [2], 16.6 µM (active); in [3], 26.4 µM (active); in assay [4], 18.7 µM (active); in assay [5], 6.62 µM (active); in assay [9], 1.48 µM (active). Also, the Potency in [6] is 6.62 µM (active).

The values are drawn from PubChem BioAssay (NCATS).
